The list is not random: actives were taken first. Their share in the collection is about 21%.
CHX counter = affects cycloheximide protein synthesis inhibition readout, counter-screen | cell reporter, cycloheximide protein synthesis inhibition counterscreen | max response, % | actives 12% (n = 300,000) | AID 2314; in the data active means max response mostly above about 13%, no sharp cut-off; inactive means mostly below about 14%; further: read at 38.3 µM for the half of the compounds with a filed dose; 0% is about no effect
HCV inhibitor = blocks hepatitis C virus; Huh7.5.1 HCVcc-Cre infection, luciferase reporter, 44 h; Potency, µM (series often up to 41.8 µM), for inactives: at the top dose activity change, negative = inhibition, usual class: inhibitors; actives 3.4% (n = 340,000); further: potency means the concentration at half of the fitted maximal effect; on the % scale 0 is the no-effect control and ±100 the full control effect
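Infectious HCVcc-Cre (~0.5 moi) was added to cells just after compound, with cells seeded 4 h earlier at 1,000 per well. Luciferase activity after 44 h culture reported infection; substrate was incubated 15 min at room temperature before reading.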
AMA1 RON2 block = inhibitors of Plasmodium falciparum AMA1-RON2 interaction; actives 0.2% (n = 360,000); AlphaScreen AMA1-biotinylated RON2 peptide binding; Potency, µM (top dose mostly 58.2 µM), for inactives: at the top dose activity change, negative = inhibition, usual class: inhibitors;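 further: potency means the concentration at half of the fitted maximal effect; 0% = vehicle wells and -100% = peptide control; nearly all actives have a fitted effect of over 45% in size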
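AMA1 (3D7) with his tag at 25 nM final met compounds first, then biotinylated RON2 peptide at 25 nM; detection used donor plus acceptor beads, 10 µg/mL apiece, read by AlphaScreen after 30 min at room temperature.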
Pf growth 96h = inhibits malaria parasite growth, 96 h | Potency, µM (top dose mostly 28.7 µM), without a hit: top-dose activity change, negative = inhibition, hits mostly inhibitors | AID 504834 | actives 6.9% (n = 320,000) | P. falciparum luciferase reporter growth, 96 h; further: potency means the concentration at half of the fitted maximal effect; on the % scale 0 is the no-effect control and ±100 the full control effect
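Two parasite generations (96 h, 37 C, 5% CO2) of compound exposure in infected erythrocytes (0.05% parasitemia, 2% hematocrit). Luciferase-reporter P. falciparum; decreased luminescence indicates inhibited growth, aimed at apicoplast-acting delayed death.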
Pf growth 48h = inhibits P. falciparum growth in the first generation, 48 h; P. falciparum luciferase growth in erythrocytes, 48 h; Potency, µM (series often up to 28.7 µM), without a hit: top-dose activity change, negative = inhibition, hits mostly inhibitors; actives 5.9% (n = 310,000); further: potency means the concentration at half of the fitted maximal effect; on the % scale 0 is the no-effect control and ±100 the full control effect
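Firefly luciferase activity from engineered P. falciparum reports growth; inhibitors lower the luminescent signal. Cultures contained 2% hematocrit erythrocytes at 0.1% final parasitemia.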
Shiga inhibitor = blocks Shiga toxin action in Vero cells; AID 2315; inhibition, % at 38.7 µM; Vero cells, Shiga toxin protein synthesis inhibition reporter; actives 9.2% (n = 290,000); in the data active means inhibition mostly above about 28%, no sharp cut-off; inactive means mostly below about 43%; further: 0% is about no effect
Active calls of the source: *; u = inconclusive; x = no result given; [ ] = another dose, or the depositor's remark. Unless noted, the call rests on the fitted dose curve; in most records, active means well fitted curve in the direction sought with a large enough effect; inconclusive means small, poorly fitted or top-dose-only effect, or another doubt; inactive means no such curve, though single readings can be large; an effect the other way counts as inactive or inconclusive.

SMILES	CHX counter	HCV inhibitor	AMA1 RON2 block	Pf growth 96h	Pf growth 48h	Shiga inhibitor
COc1ccc(NC(=O)CN(C)C(=O)c2c(-c3ccccc3Cl)noc2C)cc1	x	-22%	9%	-2%	-5%	x
O=C(NC1CCCC1)C1c2ccccc2OCC(=O)N1C1CC1 (stereo unspecified)	x	x	-6%	x	x	x
O=C(Nc1ccc2[nH]ncc2c1)c1ccc(F)cc1	19*	16%	20%	13%	226%	55*
CCCCNc1c(-c2cccnc2)nc2nc(C)cc(C)n12	x	x	-11%	x	x	x
O=C(Cn1cnc2ccccc2c1=O)Nc1ccc(S(=O)(=O)N2CCCC2)cc1	1	2%	-12%	-18%	-16%	1
CCn1cc(C(=O)O)c(=O)c2cc(F)c(N3CCN(C(=S)NC(=O)c4cccc(F)c4)CC3)cc21	-1	15%	96%	u	10µM*	-7
COc1ccc(C(=O)N2CCCN(C)CC2)cc1S(=O)(=O)N1CCCc2ccccc21	26*	-15%	0%	u	-17%	51*
Cc1nc(-c2ccccc2)[nH]c(=O)c1Oc1ccc(Cl)cc1Cl	1	-20%	19%	-22%	0%	-1
CC(C)c1nc2ccccn2c1NC1CCCCC1	-2	2%	1%	224%	15%	-8
O=C(NCCc1cccs1)c1ccc(Cl)cc1	20*	-20%	-3%	21%	92%	35*
Cc1cccc(NC(=O)C2CCCN2S(=O)(=O)c2ccc(Cl)cc2)n1 (stereo unspecified)	-3	8%	6%	4%	3%	17
CN(C)c1ccc(/C=N/NC(=O)c2ccccc2O)o1	20*	-2%	16%	u	15%	131*
Cn1c(NC(=S)Nc2ccccc2)nc2ccccc21	47*	-17%	-1%[2.32 µM]	u	u	65*
CN(CCN1CCOCC1)C(=O)c1cc(COc2ccc(F)c(F)c2)on1	34*	7%	12%	14%	18%	88
CC(C)c1ccc(NC(=O)c2ccc(NC3=NC4CS(=O)(=O)CC4S3)cc2)cc1 (stereo unspecified)	3	-18%	70%	28%	-10%	13
CC(C)OC(=O)N(C)C[C@H]1OCc2cnnn2CCCC(=O)N([C@H](C)CO)C[C@H]1C	x	x	19%	x	x	x
CCN(C(=O)c1ccc2c(=O)n3c(nc2c1)CCCCC3)c1ccc(F)cc1	-1	-4%	0%	u	0%	13
COc1ccc(NS(=O)(=O)c2cc(NC(=O)COc3ccc(OC)cc3)ccc2N2CCOCC2)cc1	x	u	0%[11.6 µM]	x	x	x
Cc1ccc(CNC(=O)CN(C(=O)C2(C)CC(=O)N=C3C=CC=CN32)c2cccc(C)c2C)cc1 (stereo unspecified)	-4	12%	10%	-4%	0%	9
Cc1cc(C)c(S(=O)(=O)N2CCC3(CC2)OCCN3S(=O)(=O)c2cccs2)c(C)c1	x	11µM*	-5%	u	u	x
CCCCOC(=O)Nc1ccc(C(N)=O)cc1	37*	-9%	-3%	-2%	106%	76*
CCOc1cccc(C(=O)NNC(=O)C2C3C=CC(C3)C2C(=O)O)c1 (stereo unspecified)	20*	5%	14%	17%	10%	28
CC1CN=C(NC(=O)c2cccc([N+](=O)[O-])c2)S1 (stereo unspecified)	28*	0%	-9%	-7%	145%	26*
C/C(=N\NC(=O)c1ccc2c(c1)OCO2)c1ccco1	16	0%	12%	218%	93%	15
COc1ccc(C(=O)NC(=S)N2CCOCC2)cc1[N+](=O)[O-]	-3	-5%	90%	2%	-26%	-16
SMILES	CHX counter	HCV inhibitor	AMA1 RON2 block	Pf growth 96h	Pf growth 48h	Shiga inhibitor
CC(=O)Oc1ccc2occ(C(=O)c3ccccc3)c2c1	x	-9%	10%	x	x	x
COC(=O)c1cc(Cl)cc2c(C)c(C3(O)CCCCC3)[nH]c12	2	8.9µM*	-5%	42%	54%	0
O=C(NC1CCCCC1)C1CC(=O)N(CCc2ccc(F)cc2)C1 (stereo unspecified)	-5	1%	3%	-14%	1%	-4
Cc1nc(NC(C)C)c2cnn(CCc3ccccc3)c2n1	19*	-30%	0%	-6%	x	39
c1ccc2c(C[C@@H]3CNCCN3CC3CCCCC3)cccc2c1	x	u	-1%	12µM*	u	x
Cc1c(C)c(C)c2[nH]c(-c3ccc4c(c3)OCO4)nc2c1C	27*	u	0%	2.1µM*	2.3µM*	68*
CCOC(=O)Cn1c(=N)n(CCOc2cccc(C)c2)c2ccccc21	-2	u	-14%	u	-8%	-11
O=C(Nc1cccc(C(=O)N2CCOCC2)c1)C1CCCC1	x	1%	-3%	x	x	x
CCc1ccccc1NC(=O)Nc1cccc(F)c1	15	-26%	-5%	35%[1.15 µM]	24%	23
CCCC(=O)c1cc(-c2nc3ccccc3n2C)n(C)c1	7	22µM*	-7%	x	-9%	-3
COc1cccc(/C=C/C(=O)OCC(=O)Nc2cccc(S(=O)(=O)NC3=NCCCCC3)c2)c1	x	9%	-4%	x	x	x
O=C(C[n+]1ccccc1)N/N=C/c1ccc(Br)cc1	x	4%	19%	2.9µM*	10µM*	x
C=CCOc1ccc(/C=C/C(=O)OCC(=O)NCc2ccco2)cc1	x	u	12%	21%	6%	x
Cc1ccc2cc3c(N)c(C(=O)N4CC(=O)Nc5ccccc54)sc3nc2c1	4	x	x	33%	-7%	3
COc1ccc(S(=O)(=O)N2CCCCCC2)cc1NC(C)C(=O)Nc1ccc(NC(C)=O)cc1 (stereo unspecified)	x	-14%	2%	x	x	x
CCN(CC)C(=O)c1cc2c(=O)n3ccccc3nc2s1	22	16%	22%	101%	x	38
CCN(CC(=O)NC1CCS(=O)(=O)C1)S(=O)(=O)c1ccccc1Cl (stereo unspecified)	-4	0%	-6%	46%	12%	-2
COc1cc(/C=N/Nc2ccccc2)ccc1OC(=O)c1cccs1	35*	6%	12%	u	-17%	61

Screening results as filed in PubChem BioAssay.
